Bioassay records (PubChem)
Only a selection was taken, and hits are over-represented in it overall.
ST2 inh = inhibitors of human ST2 (IL1RL1) binding to IL-33, primary screen, biochemical, AlphaLISA; AlphaLISA ST2-Fc/biotin-IL-33 interaction, 1 h; inhibition, % for hits at 17 µM; 78,000 compounds, 2.3% hits; in the data active = inhibition above about 30%
Target sequence (Q01638 whole entry, looked up): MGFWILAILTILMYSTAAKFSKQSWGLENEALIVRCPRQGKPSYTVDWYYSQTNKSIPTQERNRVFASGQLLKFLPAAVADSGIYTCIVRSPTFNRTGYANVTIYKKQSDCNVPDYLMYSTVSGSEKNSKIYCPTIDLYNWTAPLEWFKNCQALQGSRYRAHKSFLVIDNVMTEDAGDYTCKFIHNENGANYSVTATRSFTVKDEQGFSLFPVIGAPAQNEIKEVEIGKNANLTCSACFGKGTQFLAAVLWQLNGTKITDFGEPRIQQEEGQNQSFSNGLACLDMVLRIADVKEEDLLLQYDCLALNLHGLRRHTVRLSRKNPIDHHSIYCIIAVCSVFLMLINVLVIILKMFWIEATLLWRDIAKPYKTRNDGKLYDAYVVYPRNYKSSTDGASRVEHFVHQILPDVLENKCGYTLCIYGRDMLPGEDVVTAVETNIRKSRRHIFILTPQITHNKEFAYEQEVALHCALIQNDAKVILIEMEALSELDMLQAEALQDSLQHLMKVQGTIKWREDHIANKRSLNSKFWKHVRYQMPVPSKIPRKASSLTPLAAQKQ
Of the large screens only hits and unclear results are named; the others gave an inactive call.

CCOc1ccc(NC2=CC(=NS(=O)(=O)c3ccc(OCC)cc3)c3ccccc3C2=O)cc1	ST2 inh 93.0%
O=C(c1ccc2c(Cl)c3c(nc2c1)CCCC3)N1CCN(Cc2ccc3c(c2)OCO3)CC1	none
N#Cc1c(N)n(-c2ccc(Br)cc2)c2nc3ccccc3nc12	none
Cc1ccc([C@@H]2Nc3c(F)cccc3[C@@H]3C=CC[C@@H]32)cc1	none
COc1ccc(-c2ccccc2C(N)=O)c2ccc(C)nc12	none
CCOc1cc2c(cc1OCC)C(c1ccc(Br)cc1)OC(=O)C2 (stereo not drawn)	none
CC1CC(C)CN(CCCNC(=O)c2cc3cc4ccc(Cl)cc4nc3o2)C1 (stereo not drawn)	none
Cc1nc(SCC(=O)c2ccccc2)c2c(=O)n(C)c(=O)n(C)c2n1	none
COc1ccc(-c2noc([C@@H]3C[C@@H](O)CN3Cc3ccncc3)n2)cc1	ST2 inh 36%
Cc1ccc(O)c(C=Nc2ccc(Br)c3cccnc23)c1	ST2 inh 97%
Cc1ccccc1NCCNc1ccccc1C	ST2 inh 34.0%
COc1ccccc1Cc1nc(-c2cccc([N+](=O)[O-])c2)no1	ST2 inh 32%
CCc1ccccc1OCCN(C)C(=O)[C@H](C)NC(C)=O	none
N#Cc1nc(COc2ccccc2Cl)oc1NCCCn1ccnc1	ST2 inh 45%
CCC(C)NS(=O)(=O)c1cc(Br)cc2c1N(C(=O)C1CC1)CC2 (stereo not drawn)	none
COc1ccc([N+](=O)[O-])cc1-n1cccc1	ST2 inh 39%
CN(C)c1ccc(CN2C[C@H](O)C[C@H]2c2nc(-c3ccccn3)no2)cc1	none
CCOC(=O)C1CCCN(C(=O)c2cn(CC)c(=O)c3cc(OC)c(OC)cc23)C1 (stereo not drawn)	none
O=C(NC[C@H]1O[C@@H](CO)[C@@H](O)[C@H]1N1CCN(c2cccc(C(F)(F)F)c2)CC1)c1cccs1	none
Cn1c2c(c(=O)n(C)c1=O)C(c1ccccc1)C1=C(N2)c2ccccc2C1=O (stereo not drawn)	none
CN(C)CCNC(=O)C1(O)c2ccccc2NC(=O)N1c1c(F)cccc1F (stereo not drawn)	none
O=C1CC(c2cccs2)CC2=C1C(c1cccc(F)c1)Nc1ccccc1N2 (stereo not drawn)	ST2 inh 30%
c1ccc(-c2ncn(CCCc3cccnc3)c2-c2cnn3cccnc23)cc1	none
CCCN1CC(NC2CCN(C(=O)c3ccccc3)CC2)CC1=O (stereo not drawn)	none
COc1ccc(C2=Cc3cc(OC)c(OC)cc3/C(=C/c3ccc(OC)c(OC)c3)O2)cc1	none
CCSc1nnc2c(n1)OC(c1ccc(C(=O)O)cc1)N(C(=O)CC)c1ccccc1-2 (stereo not drawn)	none
O=C(Nc1c(-c2ccc(F)cc2)nc2ccccn12)C1CC1	none
CN1C[C@@H](NC(=O)CC(C)(C)CC(=O)O)C[C@H]1c1nc(-c2ccc(F)cc2)no1	ST2 inh 30%
OC/C=C/c1ccc(O[C@@H]2O[C@H](CO)[C@@H](O)[C@H](O)[C@H]2O)cc1	none
CN(CCc1ccccn1)[C@@H]1[C@H](O)[C@H](CO)O[C@@H]1CNS(=O)(=O)c1ccc(F)cc1	none
Cc1ccc(S(=O)(=O)N2CCC(C(=O)N3CCOCC3)CC2)cc1	none
COc1cccc(OCC(=O)Nc2c(C(=O)Nc3ccccc3F)oc3ccccc23)c1	none
O=C(CSc1nnc2c(n1)[nH]c1ccccc12)NCCc1ccccc1	none
CNC(=O)c1cccc(-c2cc(NCc3cccnc3)nc3[nH]ccc23)c1	none
COC(=O)C1=COC(O[C@@H]2O[C@H](CO)[C@@H](O)[C@H](O)[C@H]2O)/C(=C\COC(=O)c2ccc(O)c(OC)c2)C1CC(=O)OCCc1ccc(O)cc1 (stereo partly drawn)	none
CC1=NN(c2ccc(Br)cc2)C(=O)/C1=C/c1ccc(-c2ccc3c(c2)C(=O)OC3)o1	none
CCOC(=O)c1nn(CCc2ccc(OC)cc2)c2c1CN(C(=O)c1cc(C)nc(C)n1)CC2	ST2 inh 30%
Cc1c(NS(=O)(=O)c2ccc3c(c2)C(=O)c2ccccc2-3)c(=O)n(-c2ccccc2)n1C	none
Cc1ccc2oc(-c3ccc(F)cc3)nc2c1	none
CC(=O)N1CCC[C@H]1C(=O)N1CCC(Cc2cccc(C(=O)O)c2)CC1	none
O=C(O)c1cccc2c1NC(c1ccc(F)cc1)C1CC=CC21 (stereo not drawn)	ST2 inh 50.0%
COc1ccc(-c2ccc(/C=C3/C(=O)NN(c4ccc(C)c(Cl)c4)C3=O)o2)c([N+](=O)[O-])c1	ST2 inh 41%
CCc1cccc(C)c1NC(=O)c1ccc(C(=O)Nc2c(C)cccc2CC)cc1	none
O=C(NCc1ccc(Cl)c(Cl)c1)c1cccs1	none
C=CCSc1nnc2c(n1)OC(c1ccccn1)N(C(C)=O)c1ccccc1-2 (stereo not drawn)	none
CC1(C)CC[C@]2(C(=O)O[C@@H]3O[C@H](CO)[C@@H](O)[C@H](O)[C@H]3O)CC[C@]3(C)C(=CCC4[C@@]5(C)C[C@@H](O)[C@H](O)C(CO)(CO)C5CC[C@]43C)C2[C@@H]1O (stereo partly drawn)	none
Cc1cc(C(=O)NC2C3CC4CC(C3)CC2C4)ccc1[N+](=O)[O-] (stereo not drawn)	none
Cn1c(SCC(=O)Nc2ccc(Br)cc2)nc2c([nH]c3ccccc32)c1=O	none
CN1C[C@@H](NC(=O)NCc2ccccc2)C[C@H]1c1nc(-c2ccccc2)no1	none
N#CC1=C(N)Oc2n[nH]c(-c3ccccc3)c2C1c1ccc(OC(=O)c2ccco2)cc1 (stereo not drawn)	none
COc1cc([N+](=O)[O-])ccc1N	none
COc1cccc(F)c1-c1cccc(-n2cnnc2)c1	none
Cc1nnc(SCC(=O)N(Cc2cnn(C)c2)CC(C)C)s1	none
CCC(=O)Nc1cccc(C(=O)N2CCCC2c2ccccn2)c1 (stereo not drawn)	none
COc1cc(Br)c(Br)c(C=Nc2cc(C)ccc2O)c1O	none
CCn1c(C2CCN(c3ccc(-c4nc(C)no4)cn3)CC2)nn(C)c1=O	none
O=C(Nc1cccc(NC(=O)c2ccco2)c1)c1cccc(Br)c1	ST2 inh 53%
O=c1[nH]c2ccc([N+](=O)[O-])cc2o1	none
CN(C)c1ccc(/C=c2\sc3nnc(-c4ccccc4Cl)n3c2=O)cc1	none
COc1cc([N+](=O)[O-])cc(C=Nc2ccc(-c3nc4c(C)cccc4o3)cc2)c1O	none
COc1ccc2cc3cc(C(=O)N4CCCC(C)C4)oc3nc2c1 (stereo not drawn)	none
CCCOc1nnc(-c2ccc(C)cc2)c2ccccc12	none
COCCNC(=O)c1cc2cc3ccc(Cl)cc3nc2o1	none
CCOc1ccccc1N1CCN(Cc2cc(Br)cs2)CC1	none
Cc1ccc(/C=C2\C(=O)Nc3ccc(Br)cc32)o1	ST2 inh 30%
Cc1ccc(S(=O)(=O)N2CCSC2c2ccccc2Cl)c(C)c1 (stereo not drawn)	none
CCCOC(=O)N1CCCn2nc(C(=O)Nc3ccccc3)cc2C1	none
CN(CCCNC(=O)C1CCCN1c1nnc(N2CCCC2=O)s1)C1CCCCC1 (stereo not drawn)	none
N#C/C(=C\c1ccc([N+](=O)[O-])cc1)c1nc(-c2ccc3c(c2)OCO3)cs1	none
CCOc1ccc(/C=C2/OC(=O)c3c2cc(C)[nH]c3=O)cc1OC	ST2 inh 51%
CCOC(=O)c1nn(Cc2ccc(OC)cc2)c2c1CN(C(=O)C1CCCO1)CC2 (stereo not drawn)	none
O=C(c1ccc2c(c1)C1C=CCC1C(c1ccc(Cl)cc1)N2)N1CCOCC1 (stereo not drawn)	ST2 inh 63%
O=C(CSc1nnc2c(n1)[nH]c1ccccc12)Nc1nc2ccc([N+](=O)[O-])cc2s1	none
CCOc1ccc(S(=O)(=O)Nc2cccc3c2CCCC3)c2cccnc12	none
Cc1cc(Cl)ccc1OC(C)C(=O)Nc1c(Cl)cccc1Cl (stereo not drawn)	none
Cc1noc2ncnc(N3CCC(N4CCCC(C(=O)N5CCCC5)C4)CC3)c12 (stereo not drawn)	none
COc1cc(/C=C2\C(=O)N(c3cccc(C(=O)O)c3)N=C2C)cc([N+](=O)[O-])c1O	none
CCOc1ccc(S(=O)(=O)N(CC(=O)Nc2cccc(OC)c2)c2ccccc2)cc1	none
CCn1c(=NC(=O)CSCC(=O)N2CCN(c3ccccc3)CC2)sc2ccccc21	none
COc1ccc(Br)cc1/C=C1\C(=O)Nc2ccc(Br)cc21	ST2 inh 36%
CC(=O)Nc1ccc(S(N)(=O)=O)cc1	none
